Results from the supplement of paper PMC9694430.

Legend:
Experiment in all cases: thermal shift delta Tm vs DMSO control; higher = stronger stabilization (binding)
Conditions in all cases: 12.5 µM; protein concentration 2 µM
LOC_OS01G57100-cb003 = system: LOC_OS01G57100-cb003
Outline: (§1)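 Compounds dissolved in DMSO were added to purified rice kinase domain constructs, which had been expressed in E. coli, for differential scanning fluorimetry. Each well held 19.5 μl of 2 μM kinase in 100 mM potassium phosphate pH 7.5, 150 mM NaCl, 10% glycerol and 5 × SYPRO Orange. Fluorescence was followed from 25°C to 95°C at a rate of 0.05°C/s. Shifts in Boltzmann-fitted melting temperature are triplicate means relative to DMSO-only protein.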

LOC_OS01G60330-cb001 = system: LOC_OS01G60330-cb001
Outline: as §1

LOC_OS01G60700-cb002 = system: LOC_OS01G60700-cb002
Outline: as §1

LOC_OS01G63280-cb003 = system: LOC_OS01G63280-cb003
Outline: as §1

LOC_OS01G67340-cb003 = system: LOC_OS01G67340-cb003
Outline: as §1

LOC_OS01G70970-cb002 = system: LOC_OS01G70970-cb002
Outline: as §1

LOC_OS02G07810-cb001 = system: LOC_OS02G07810-cb001
Outline: as §1

LOC_OS02G08530-cb003 = system: LOC_OS02G08530-cb003
Outline: as §1

LOC_OS02G14120-cb001 = system: LOC_OS02G14120-cb001
Outline: as §1

LOC_OS02G17970-cb001 = system: LOC_OS02G17970-cb001
Outline: as §1

LOC_OS02G45750-cb003 = system: LOC_OS02G45750-cb003
Outline: as §1

LOC_OS02G54510-cb004 = system: LOC_OS02G54510-cb004
Outline: as §1

LOC_OS03G04050-cb001 = system: LOC_OS03G04050-cb001
Outline: as §1

LOC_OS03G12390-cb001 = system: LOC_OS03G12390-cb001
Outline: as §1

LOC_OS03G27990-cb004 = system: LOC_OS03G27990-cb004
Outline: as §1

LOC_OS03G50450-cb001 = system: LOC_OS03G50450-cb001
Outline: as §1

LOC_OS03G50810-cb003 = system: LOC_OS03G50810-cb003
Outline: as §1

LOC_OS04G35114-cb001 = system: LOC_OS04G35114-cb001
Outline: as §1

LOC_OS04G38480-cb003 = system: T1, LOC_OS04G38480-cb003
T1 sequence (whole entry): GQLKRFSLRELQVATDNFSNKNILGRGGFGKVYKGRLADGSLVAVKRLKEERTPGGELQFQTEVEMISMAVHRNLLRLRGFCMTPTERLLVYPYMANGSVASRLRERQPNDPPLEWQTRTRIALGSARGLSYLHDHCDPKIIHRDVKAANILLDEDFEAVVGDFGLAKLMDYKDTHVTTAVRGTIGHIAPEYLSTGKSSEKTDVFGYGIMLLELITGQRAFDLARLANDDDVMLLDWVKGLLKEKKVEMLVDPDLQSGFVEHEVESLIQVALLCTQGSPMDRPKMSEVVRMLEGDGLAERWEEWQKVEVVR
Outline: as §1

LOC_OS04G41100-cb001 = system: T2, LOC_OS04G41100-cb001
T2 sequence (whole entry): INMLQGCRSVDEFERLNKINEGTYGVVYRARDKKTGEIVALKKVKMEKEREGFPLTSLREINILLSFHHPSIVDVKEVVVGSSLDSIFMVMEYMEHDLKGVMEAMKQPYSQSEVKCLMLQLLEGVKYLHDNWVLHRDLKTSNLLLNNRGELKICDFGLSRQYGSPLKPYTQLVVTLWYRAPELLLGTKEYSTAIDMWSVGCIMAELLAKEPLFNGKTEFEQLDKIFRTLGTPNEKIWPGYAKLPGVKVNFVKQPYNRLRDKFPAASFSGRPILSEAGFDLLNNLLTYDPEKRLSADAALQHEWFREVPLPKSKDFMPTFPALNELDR
Outline: as §1

Row | SMILES | thermal shift delta Tm (LOC_OS01G57100-cb003) [°C] | thermal shift delta Tm (LOC_OS01G60330-cb001) [°C] | thermal shift delta Tm (LOC_OS01G60700-cb002) [°C] | thermal shift delta Tm (LOC_OS01G63280-cb003) [°C] | thermal shift delta Tm (LOC_OS01G67340-cb003) [°C] | thermal shift delta Tm (LOC_OS01G70970-cb002) [°C] | thermal shift delta Tm (LOC_OS02G07810-cb001) [°C] | thermal shift delta Tm (LOC_OS02G08530-cb003) [°C] | thermal shift delta Tm (LOC_OS02G14120-cb001) [°C] | thermal shift delta Tm (LOC_OS02G17970-cb001) [°C] | thermal shift delta Tm (LOC_OS02G45750-cb003) [°C] | thermal shift delta Tm (LOC_OS02G54510-cb004) [°C] | thermal shift delta Tm (LOC_OS03G04050-cb001) [°C] | thermal shift delta Tm (LOC_OS03G12390-cb001) [°C] | thermal shift delta Tm (LOC_OS03G27990-cb004) [°C] | thermal shift delta Tm (LOC_OS03G50450-cb001) [°C] | thermal shift delta Tm (LOC_OS03G50810-cb003) [°C] | thermal shift delta Tm (LOC_OS04G35114-cb001) [°C] | thermal shift delta Tm (LOC_OS04G38480-cb003) [°C] | thermal shift delta Tm (LOC_OS04G41100-cb001) [°C]
1 | CS(=O)(=O)N1CCN(Cc2cc3nc(-c4cccc5[nH]ncc45)nc(N4CCOCC4)c3s2)CC1 [Pictilisib (GDC-0941)] | 0.25 | 2.44 | 0.85 | -0.25 | -0.42 | 0.62 | 0.7 | 1.22 | 0.32 | 0.17 | 0.86 | 0.25 | 0.28 | 0.14 | 0.17 | 0.22 | 1.56 | 1.73 | -0.11 | 0.72
2 | CNC(=O)c1nn(C)c2c1C(C)(C)Cc1cnc(Nc3ccc(N4CCN(C)CC4)cc3)nc1-2 | 1.59 | 0.33 | 0.69 | -0.14 | 1.14 | 0.87 | 0.68 | 1.93 | 4.82 | 0.05 | 7.62 | 0.71 | 0.62 | -0.14 | 1.08 | 0.91 | 4.16 | 7.06 | 1.96 | 0.65
3 | N#C/C(=C\c1ccc(O)c(O)c1)C(=O)NCc1ccccc1 [AG-490 (Tyrphostin B42)] | 0.3 | 0.46 | 1.9 | 0.34 | 0.38 | 0.32 | 1.89 | 0.84 | -0.01 | 1.7 | 0.05 | 0.41 | 0.78 | 0.12 | 0.27 | -0.29 | 0.09 | -0.45 | 0.47 | 0.43
4 | COC(=O)Nc1ccc(-c2nc(N3CCOCC3)c3cnn(C4CCN(C(=O)OC)CC4)c3n2)cc1 | 2.22 | 0.77 | 0.54 | 0.41 | 0.13 | 0.2 | 0.91 | 0.58 | -0.24 | 0.43 | 0 | -0.07 | 0.1 | 0.08 | -0.05 | 0.08 | 0.17 | 0.06 | 0.81 | 0.47
5 | CC(C)n1ncnc1-c1cn2c(n1)-c1ccc(O[C@@H](C)C(N)=O)cc1OCC2 | 0.54 | 0.84 | 1.39 | 0.36 | 0.34 | 0.21 | 1.33 | 0.19 | 0.43 | 1.55 | 0.39 | 0.04 | 0.37 | 0.09 | 0.14 | 0.37 | 0.53 | 0.71 | 0.74 | 0.13
6 | N#C/C(=C(/N)Sc1ccc(N)cc1)c1ccccc1C(F)(F)F | 0.82 | 0.59 | 0.64 | -0.09 | -0.57 | 0.23 | 0.12 | 0.32 | -0.1 | 0.43 | -0.09 | 0.03 | 0.54 | -0.46 | 0.47 | -0.3 | -0.02 | 0.28 | 0.37 | 0.78
7 | O=C(NC(NC(=S)Nc1ccc(F)c([N+](=O)[O-])c1)C(Cl)(Cl)Cl)C(c1ccccc1)c1ccccc1 (centres undefined) | 4.28 | 8.97 | 3.48 |  | 0.17 | 1.86 | 3.38 | 2.71 | 2.37 | 3.46 | 0.8 | 1.3 | 1.21 | 1.23 | 0.49 | 0.84 | 1.45 | 1.31 | 3.23 | 0.88
8 | Cc1ccccc1-n1c(Cn2nc(-c3cccc(O)c3)c3c(N)ncnc32)nc2cccc(C)c2c1=O | 1.41 | 0.24 | 1.19 | 0.18 | 0.86 | 0.24 | 1.1 | 0.86 | -1.12 | -0.12 | -2.16 | -0.05 | -0.24 | -0.5 |  | 0.05 | 0.27 | 0.34 |  | 
9 | CCc1cc(Nc2nccc(-c3c(-c4ccc(OC)c(C(=O)Nc5c(F)cccc5F)c4)nc4ccccn34)n2)c(OC)cc1N1CCC(N2CCN(S(C)(=O)=O)CC2)CC1 | 1.35 | 0.65 | 1.19 | 0.43 | 0.06 | 0.26 | 0.77 | 0.82 | 0.04 | 0.47 | -0.02 | 0.08 | 0.66 | 0.08 | 0.49 | 0.27 | 0.2 | 0.36 | 0.7 | 0.67
10 | O=C(O[C@@H]1Cc2c(O)cc(O)cc2O[C@@H]1c1cc(O)c(O)c(O)c1)c1cc(O)c(O)c(O)c1 [(-)-Epigallocatechin Gallate] | 13.4 | 0.66 | -5.2 |  | 1 | -0.02 | 3.56 | -2.15 | 0.07 |  | -1.81 | -0.12 | 0.68 | -1.02 | 0.05 | -0.27 | -1.51 | -2.2 | 2.43 | 1.15
11 | CN1CCN(c2ccc3nc(-c4c(N)c5c(F)cccc5[nH]c4=O)[nH]c3c2)CC1 [Dovitinib (TKI-258, CHIR-258)] | -0.17 | 10.3 | 1.43 | 0.59 | 2.72 | 3.99 | 0.53 | 2.72 | 4.01 | -0.27 | 13 | 0.96 | 0.58 | 2.88 | 4.19 | 2.43 | 4.84 | 7.2 | 1.57 | 0.95
